Our source for the z-score values is PubChem BioAssay.

The structures appear in SMILES notation.

This assay is described as follows: calcein-AM signal in unstimulated myeloma cells – cell-based, calcein-AM fluorescence, 48 h, PK04 Diversity Set, profiling panel (AID 1166).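 Note: cells grown under basal conditions without added stimulus; test concentration not given here.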 The settings on record: RPMI8226 myeloma viability, higher = more signal.
As to `COC(=O)C(CC#Cc1ccc2c(c1)[C@]1(C(=O)N2)[C@H](C(=O)NC[C@H](O)c2ccccc2)[C@H]2C(=O)O[C@H](c3ccccc3)[C@H](c3ccccc3)N2[C@@H]1c1ccccc1OCCO)C(=O)OC`, the z-score is -4.57. For `CN(C)CCCNC(=O)[C@@]1(Cc2ccccc2I)c2ccccc2C(=O)N(C2CCCCC2)[C@H]1c1ccc(CO)cc1` the value was -4.34; for `CN1C(=O)C2C=CC(C(O)c3ccc(-c4ccccc4)s3)N(NC(=O)OC(C)(C)C)C2C1=O` (centres undefined), -0.906; for `CCCNC(=O)[C@@]1(Sc2ccc(C)cc2)CC(=O)N(Cc2ccccc2Cl)[C@@H]1c1ccc(CO)cc1I`, -1.67. Regarding `CN(C)c1ccc(C(O)C2C=CC3C(=O)N(Cc4ccccc4)C(=O)C3N2n2cnnc2)cc1` (centres undefined), the z-score is 1.4. Then `C[C@@H]1ON(c2ccccc2)[C@H](c2ccccc2)[C@H]1C(=O)O`, with 0.0402. `O=C1[C@H]2C=C(I)[C@H](C[C@@H]2c2ccccc2)[C@@]12CO2`: the z-score was -3. Regarding `C=CCC(OC(C)=O)[C@@H]1[C@@H](N(Cc2ccc(-c3cccc(C(F)(F)F)c3)o2)C(=O)c2ccc(-c3ccccc3)cc2)c2cc(OCCCO)ccc2N1C(=O)c1ccc2ccccc2c1` (some centres undefined), the z-score was -0.164. As for `O=C(NCc1ccc(F)cc1)[C@H]1C[C@H]2C(=O)N3CCC[C@H]3C(=O)N2[C@H]1c1ccc(O)cc1`, the z-score was -0.625. For `N#Cc1ccc(NN2C(C(O)C3CC=CCC3)C=CC3C(=O)N(c4ccccc4)C(=O)C32)cc1` (centres undefined) the value was -0.265. For `CCCNC(=O)[C@@]1(c2ccc([N+](=O)[O-])cc2)CC(=O)N(C(C)C)[C@@H]1c1ccc(CO)cc1` the value was 0.11; for `CC(C)N1C(=O)C[C@@](C(=O)NCCN2CCOCC2)(c2ccc([N+](=O)[O-])cc2)[C@H]1c1ccc(CO)cc1`, 0.0859. For the molecule `C[N+](C)(C)CCCC[C@@H]1NC(=O)[C@H]2C[C@@H](C(=O)NCCCCCNC(=O)CS)[C@@H](c3cccc(OCCO)c3)N2C1=O`, the z-score is 0.37. Then `[N-]=[N+]=Nc1ccccc1[C@@H]1OC(c2ccc(OCCCO)cc2)=N[C@]1(Cc1ccccc1)C(=O)NCCN1CCOCC1`, with -4.18; and `CCOC(=O)C[C@H]1[C@H](OC(=O)c2ccccc2-c2ccccc2)[C@@H](NC(=O)C2CCCCC2)c2cc(OCCCO)ccc2N1C(=O)c1ccc2ccccc2n1`, with -1.3.

With `NC(=O)N1C(=O)C2C(C1=O)C1C=C(CCCO)C2C(c2ccc(CN3CCCC3)cc2)N1Cc1sc2ccccc2c1Cl` (centres undefined), the z-score is 0.0222. Then `CC(C)(C)N1CC=CC23O[C@@H]4/C=C\CCCOC(=O)C4[C@H]2C(=O)N(CCCO)[C@@H]3C1=O` (some centres undefined), with -0.0698; and `CC(C)N1C(=O)c2ccccc2[C@](C)(C(=O)NCC(F)(F)F)[C@@H]1c1ccc(CO)cc1`, with 0.177; and `COc1ccc(C#Cc2ccc3c(c2)[C@]2(C(=O)N3)[C@H](C(=O)O)[C@H]3C(=O)O[C@H](c4ccccc4)[C@H](c4ccccc4)N3[C@@H]2c2ccccc2OCCO)cc1`, with -4.18. For `CCCCCC1=C2CNC(Cc3ccccc3)(C(=O)OC)C=C2C(C)C1=O` (centres undefined) the value was -3.65; for `CCCCCCc1nc(-c2ccc(-c3ccc(Cl)c(Cl)c3)o2)cc2c1[Si](C(C)C)(C(C)C)OC2`, -4.4; for `COC(=O)[C@H](Cc1ccccc1)N1CC2=CCCC=C[C@@H]2[C@H]1[C@H](O)Cc1ccccc1`, -1.41. As to `COC(=O)[C@@]1(Cc2ccc(F)cc2)[C@H]2c3cc(C(=O)N4CCCC4)n(CCc4ccccn4)c3C[C@H]2CN1C(=O)c1ccccc1`, the z-score was -0.431. As for `O=C1N(CCS(=O)(=O)c2ccccc2)c2ccccc2C[C@]12N=C(c1ccc(OCCCO)cc1)O[C@@H]2c1ccccc1`, the z-score is -2.48. `C=CCN1C(=O)[C@]2(O[C@H](CCn3cc([C@H](O)c4ccccc4)nn3)[C@@H]([Si](C)(C)c3ccc(OC)cc3)[C@@H]2C)c2cc(NC(=O)c3ccc(OC)cc3)ccc21`: the z-score was -4.38. Then `C=C(COC)C(=O)CC[C@@H](OC(C)=O)c1ccccc1OCCO`, with -1.75; and `COC(=O)[C@@]1(Cc2ccc(F)cc2)[C@H]2c3cc(C(=O)N4CCCC4)n(Cc4ccccn4)c3C[C@H]2CN1C(=O)c1ccccc1`, with -2; and `C=CCOC(=O)[C@@H]1[C@H]2C(=O)O[C@H](c3ccccc3)[C@H](c3ccccc3)N2[C@H](c2ccc(OCCOC(=O)[C@H]3C[C@H]4C(=O)NCC(=O)N4[C@H]3c3cccc(OCCO)c3)cc2)[C@@]12C(=O)Nc1ccc(I)cc12`, with -0.785. Then `COC(=O)C[C@H]1O[C@@]2(C[C@@H]1[Si](C)(C)C)C(=O)N(C)c1ccccc12`, with -0.356.
